Compound activity as filed in PubChem BioAssay.
Only some compounds are listed: those with a hit (about 1.1% of all), similar ones and a draw of the others.
AmpC detergent – inhibitors of E. coli AmpC beta-lactamase with detergent; AmpC hydrolysis of nitrocefin, absorbance 480 nm, 0.01% Triton; 0.041% of 370,000 active; Potency, µM (series often up to 114 µM), for inactives: top-dose activity change, negative = inhibition, actives largely listed as inhibitors; P00811;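 note: 0% = no-compound wells and -100% = no-enzyme wells; nearly all actives have a fitted effect of over 25% in size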
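AmpC (5.3 nM in the dispensed reagent) in 20 mM phosphate pH 7.0 with 0.01% (detergent screen) or 0.0001% Triton X-100 was preincubated with compounds for 15 min at room temperature. Nitrocefin was then added from an 800 uM solution, and hydrolysis was followed at 480 nm.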
Giardia FBPA inh-1 – blocks Giardia fructose-bisphosphate aldolase activity; A8B2U2; purified Giardia FBPA; Potency, µM (doses to about 59.6 µM), without a hit: at the highest dose activity, negative = inhibition, usual class: inhibitors; 0.71% of 290,000 active; AID 2451; note: nearly all actives have a fitted effect of over 55% in size
Target sequence (A8B2U2 whole entry, looked up): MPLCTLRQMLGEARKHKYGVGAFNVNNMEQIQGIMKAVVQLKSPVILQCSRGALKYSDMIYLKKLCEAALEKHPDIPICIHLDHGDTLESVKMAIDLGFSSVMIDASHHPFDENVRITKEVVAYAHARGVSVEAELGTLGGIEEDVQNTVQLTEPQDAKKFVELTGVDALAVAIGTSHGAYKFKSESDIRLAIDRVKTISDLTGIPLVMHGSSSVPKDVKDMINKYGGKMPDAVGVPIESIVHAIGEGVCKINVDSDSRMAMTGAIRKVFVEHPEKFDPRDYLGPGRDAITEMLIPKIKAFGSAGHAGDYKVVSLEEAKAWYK
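40 nM FBPA preincubated 10 min at RT with compound (up to 57.5 uM final), then substrate plus GAPDH/TPI/NAD/arsenate coupling and diaphorase/resazurin added. Fluorescence read after 20 min at RT, 525/598 nm.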
AmpC no deterg – AmpC beta-lactamase inhibition without detergent | AmpC nitrocefin hydrolysis, absorbance 480 nm, 0.0001% Triton | Potency, µM (highest dose often 57.1 µM), without a hit: top-dose activity change, negative = inhibition, actives largely listed as inhibitors | 0.52% of 330,000 active;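 note: plate controls were no compound for no effect and no enzyme for full effect; nearly all actives have a fitted effect of over 20% in size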
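AmpC (5.3 nM in the dispensed reagent) in 20 mM phosphate pH 7.0 with 0.01% (detergent screen) or 0.0001% Triton X-100 was preincubated with compounds for 15 min at room temperature. Nitrocefin was then added from an 800 uM solution, and hydrolysis was followed at 480 nm.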
AMA1 RON2 block – AMA1-RON2 (P. falciparum) interaction inhibition | AlphaScreen AMA1-biotinylated RON2 peptide binding | Potency, µM (doses to about 58.2 µM), for the others: at the highest dose activity change, negative = inhibition, actives largely listed as inhibitors | 0.2% of 360,000 active | AID 720542;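 note: 0% = vehicle wells and -100% = peptide control; nearly all actives have a fitted effect of over 45% in size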
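AMA1 (3D7) with his tag at 25 nM final met compounds first, then biotinylated RON2 peptide at 25 nM; detection used donor plus acceptor beads, 10 µg/mL apiece, read by AlphaScreen after 30 min at room temperature.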
Giardia growth – Giardia lamblia growth inhibition. Potency, µM (series often up to 57.5 µM), inactives show at the top dose activity change, negative = inhibition, actives largely listed as inhibitors. AID 2785. 5% of 1,500 active. shares compounds with Giardia FBPA inh-1. Giardia lamblia trophozoite growth inhibition;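 note: trophozoites exposed to compound for 48 h at 37 °C; nearly all actives have a fitted effect of over 70% in size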
Mammalian tox – counter-screen for Giardia aldolase inhibitors: mammalian cell toxicity | shares compounds with Giardia FBPA inh-1 | mammalian cell viability counter-screen, qHTS | Potency, µM (doses to about 57.5 µM), for the others: at the top dose viability change, negative = toxicity, actives largely listed as inhibitors | 4% of 1,500 active | AID 2786;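 note: Chinese hamster ovary cells used as mammalian cytotoxicity surrogate; viability measured as cellular ATP by luminescence; compound exposure lasted 48 h before reading; nearly all actives have a fitted effect of over 60% in size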
Giardia FBPA inh-2 – confirmation of Giardia fructose-bisphosphate aldolase inhibitors; 5% of 1,500 active; Potency, µM (titrated, usually from 57.5 µM), without a hit: at the top dose activity change, negative = inhibition, usual class: inhibitors; shares compounds with Giardia FBPA inh-1; purified Giardia aldolase enzyme activity, qHTS; AID 2787; note: nearly all actives have a fitted effect of over 45% in size
Rabbit aldolase – blocks rabbit muscle aldolase in Giardia aldolase selectivity test | Rabbit muscle FBPA enzyme inhibition, selectivity counter-screen | Potency, µM (top dose mostly 57.5 µM), without a hit: top-dose activity, negative = inhibition, actives largely listed as inhibitors | 4% of 1,500 active | AID 2794 | shares compounds with Giardia FBPA inh-1; note: nearly all actives have a fitted effect of over 60% in size
Target sequence (P00883 whole entry, looked up): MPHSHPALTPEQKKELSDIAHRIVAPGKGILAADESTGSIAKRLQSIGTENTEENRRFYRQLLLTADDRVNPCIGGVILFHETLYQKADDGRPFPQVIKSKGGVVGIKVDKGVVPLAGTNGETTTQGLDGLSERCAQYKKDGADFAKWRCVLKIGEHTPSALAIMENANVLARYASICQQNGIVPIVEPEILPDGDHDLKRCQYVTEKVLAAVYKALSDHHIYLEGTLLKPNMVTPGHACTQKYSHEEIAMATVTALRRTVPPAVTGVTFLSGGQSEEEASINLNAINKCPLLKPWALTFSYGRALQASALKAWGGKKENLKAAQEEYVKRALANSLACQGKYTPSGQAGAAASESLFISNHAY
GAPDH counter – GAPDH inhibition flagged for Giardia aldolase hits. shares compounds with Giardia FBPA inh-1. GAPDH coupling enzyme counterscreen, biochemical, qHTS. Potency, µM (top dose mostly 57.5 µM), inactives show at the top dose activity change, negative = inhibition, usual class: inhibitors. 6% of 1,500 active; note: nearly all actives have a fitted effect of over 55% in size
Starred values were filed as active, the others as inactive; u = inconclusive; x = no result given; [ ] = remark or other dose. Calls come from the whole dose curve; as a rule, active = well fitted curve in the direction sought with a large enough effect; inconclusive = small, poorly fitted or top-dose-only effect, or another doubt; inactive = no such curve, though single readings can be large; an effect the other way counts as inactive or inconclusive. Unless noted, % is set by controls: 0 for no effect and ±100 for the full control effect; potency is the fitted concentration of half-maximal effect.

SMILES | AmpC detergent | Giardia FBPA inh-1 | AmpC no deterg | AMA1 RON2 block | Giardia growth | Mammalian tox | Giardia FBPA inh-2 | Rabbit aldolase | GAPDH counter
c1ccc(-c2ccncc2)cc1 | x | x | -24% | 3% | x | x | x | x | x
CCN(CC)S(=O)(=O)c1ccc(C)c(NC(=O)CN2CCN(Cc3ccccc3)CC2)c1 | -3% | 20µM* | 167% | -18% | -11%[10.4 µM] | -28% | 2% | -1% | 8%
Cc1cc2cc(C(c3nnnn3CC3CCCO3)N3CCCc4ccccc43)c(=O)[nH]c2cc1C (centres undefined) | 9% | 4µM* | -11% | 3% | 1% | -5% | -13% | -3% | -19%
Cc1nc(NC(=O)CN2CC(C)OC(C)C2)sc1C(=O)N(C)C (centres undefined) | -9% | 11µM* | -13% | 15% | 15% | 1% | 7% | 8% | 9%
CCOc1ccccc1NS(=O)(=O)c1cc2[nH]c(=O)c(=O)[nH]c2cc1C | 5% | x | x | x | x | x | x | x | x
Cn1nnc(NC(=S)NC(=O)/C=C/c2ccco2)n1 | 3% | 3.5µM* | -34% | 6% | -28%[38.3 µM] | -2% | -19% | -20% | -23%
O=C(Nn1c(=S)[nH]c2ccccc2c1=O)c1ccncc1 | -12% | 16µM* | -4% | 100% | -8% | 10% | 0% | 0% | 1%
O=C(NNC(=O)c1cnccn1)c1ccc(Cl)cc1 | 4% | 13µM* | 0% | 75% | -5%[10.4 µM] | -4% | -5% | 5% | 3%
CCN(c1ccccc1)S(=O)(=O)c1ccc(C(=O)Nc2nnc(CSC)o2)cc1 | u | 16µM* | -47% | 87% | 5%[10.4 µM] | -3% | 5% | 18% | 13%
COc1ccc(S(=O)(=O)NCCCC(=O)Nc2ccc(Sc3ccc(N)cc3)cc2)cc1 | x | -1% | x | x | x | x | x | x | x
CCOC(=O)c1ccc(N2CCN(c3ccc(F)cc3)CC2)c(NC(=O)Nc2ccc(CC)cc2)c1 | -8% | x | x | x | x | x | x | x | x
CCOC(=O)c1ccc(NC(=O)CCn2c(=O)c3cccn3c3cccnc32)cc1 | -10% | x | x | x | x | x | x | x | x
CN(c1ccccc1)S(=O)(=O)c1ccc(C(=O)Nc2nnc(C3CC3)o2)cc1 | -1% | 4.5µM* | -33% | 107% | -14%[38.3 µM] | u | -4% | 7% | -6%
Cc1cccc(NC(=S)Nn2cnnc2)c1C | 2% | 7.9µM* | -8% | -9% | u | 5% | 7% | 3% | 17%
CCOC(=O)c1cccc(C2=CC(=O)C[C@H](c3ccc(Cl)cc3)C2)c1 | -4% | x | -20% | -11% | x | x | x | x | x
CCOC(=O)C1CCN(c2ncnc3nc[nH]c23)CC1 | -7% | -11% | -17% | 1% | x | x | x | x | x
N#Cc1c(C#N)c(O)c2ccccc2c1O | -8% | 20µM* | -15% | 52% | u | -7% | u | u | u
CCOc1ccc(CNC(=O)c2ccccc2NC(=O)c2nsc3ccccc23)cc1 | 19% | x | x | x | x | x | x | x | x
C1=CCC(CN2CCN(C3CCCCCC3)CC2)CC1 (centres undefined) | u | 14µM* | -22% | 5% | -10% | 6% | 1% | -2% | 0%
COc1cccc(-c2nnn(CC(=O)N(C3CCCCC3)C3CCS(=O)(=O)C3)n2)c1 (centres undefined) | x | x | x | -3% | x | x | x | x | x
Cc1cc(C)c(OCC(=O)OCC(=O)N(C)C2CCS(=O)(=O)C2)c(C)c1 (centres undefined) | -5% | x | 13% | -10% | x | x | x | x | x
COc1ccc(C(=O)Nc2nnc(C3=COCCO3)o2)cc1 | 14% | x | -2% | 62% | x | x | x | x | x
COc1ccc(Cc2c(-c3ccccc3)nc3c(C)cc(Br)cn23)c(C)c1 | x | x | x | -26% | x | x | x | x | x
CN1CCN(CCCN2c3ccccc3Sc3ccccc32)CC1 | x | -15% | x | x | x | x | x | x | x
O=C(CNC1CC1)Nc1cc(C(F)(F)F)ccc1Cl | 2% | 7.9µM* | -5% | -12% | u | -12% | -2% | 4% | 5%
SMILES | AmpC detergent | Giardia FBPA inh-1 | AmpC no deterg | AMA1 RON2 block | Giardia growth | Mammalian tox | Giardia FBPA inh-2 | Rabbit aldolase | GAPDH counter
Nc1nnc(-c2ccco2)s1 | -3% | 6.3µM* | -11% | 3% | 5% | -14% | 1% | 4% | 1%
Cc1ccc(C)n1-c1nc(=S)[nH][nH]1 | u | 18µM* | -36% | 43% | -3%[10.4 µM] | -8% | 2% | -22% | -21%
COC(=O)c1ccccc1-c1ccc(/C=N/NC(N)=O)o1 | 6% | -8% | -12% | -23% | x | x | x | x | x
Nn1c(-c2cccc(Br)c2)n[nH]c1=S | u | -6% | -40% | 95% | x | x | x | x | x
O=C(CSc1n[nH]c(-c2ccccc2)n1)c1ccc(O)c(O)c1 | u | 8.9µM* | u | 13% | -18%[10.4 µM] | -16% | -28% | -24% | -13%
COc1ccc(CN2CCN(Cc3ccccc3C(F)(F)F)CC2)c(OC)c1 | 0% | 13µM* | 23% | u | u | 12% | -2% | 8% | -4%
Cc1nc2ccc(C(=O)NC(C)(C)C)cn2c1N(C)C(=O)CCc1ccccc1 | x | x | x | 15% | x | x | x | x | x
CC(C(Sc1ccccc1N)c1ccccc1)[N+](=O)[O-] (centres undefined) | -5% | 20µM* | -24% | -5% | u | 32µM* | 5% | 9% | -4%
CCCCNc1c(CCc2ccccc2)nc2nc(C)cc(C)n12 | x | x | x | 13% | x | x | x | x | x
O=C(NCCC1CCCCN1S(=O)(=O)c1cccs1)C(=O)Nc1ccc(F)cc1 (centres undefined) | u | x | -3% | -9% | x | x | x | x | x
COc1cccc(/C=N/n2c(-c3cc(C)[nH]n3)n[nH]c2=S)c1O | -7% | 5.6µM* | -35% | 91% | u | 18% | -20% | u | -9%
O=C(NNC(=O)c1ccc(Cl)cc1Cl)c1cnccn1 | -1% | 20µM* | 88% | 90% | 8.9µM* | -8% | -5% | 5% | -1%
CN1CCN(C(=O)CC2(CC(=O)O)CCCC2)CC1 | u | -2% | -41% | -2% | x | x | x | x | x
